Source: PubChem BioAssay AID1565 (Sanford-Burnham Center for Chemical Genomics, 2009)
Among all 290,000 compounds or so, about 3,200 (1.1%) were called active. No stated cut-off is given here; in the data, active means inhibition above about 60%; inactive means the rest. The full list was thinned out, with actives kept by preference.

target: Phosphoethanolamine/phosphocholine phosphatase (Homo sapiens) (UniProt Q8TCT1); experiment: PubChem AID 1565; conditions: recombinant PHOSPHO1, absorbance phosphatase assay; at 13.3 µM; hits give high values
Sequence (Q8TCT1 whole entry, looked up): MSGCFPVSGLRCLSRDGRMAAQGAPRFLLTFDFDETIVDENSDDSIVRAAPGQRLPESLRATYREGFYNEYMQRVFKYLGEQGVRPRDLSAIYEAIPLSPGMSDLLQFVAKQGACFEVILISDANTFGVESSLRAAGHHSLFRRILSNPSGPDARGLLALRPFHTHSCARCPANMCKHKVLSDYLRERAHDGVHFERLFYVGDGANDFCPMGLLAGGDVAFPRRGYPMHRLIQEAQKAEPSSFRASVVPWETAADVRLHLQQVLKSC

inhibition, active:
Oc1ccccc1/C=N/n1c(-c2cccs2)n[nH]c1=S 106%
Cc1cccc(NS(=O)(=O)c2ccc(C(=O)NCC(C)(C)N3CCOCC3)cc2)c1C 65.4%
Cc1nnc(SCC(=O)N2CCN(c3ccccc3)CC2)n1-c1ccccc1 68.4%
C=CCn1c(SCn2nnc3ccccc3c2=O)nnc1-c1ccc(Cl)cc1 94.8%
Fc1ccc(OCc2nn3c(Cn4nnc5ccccc54)nnc3s2)cc1 82.3%
COc1ccc(OC)c(C(C)NC(=S)Nc2ccc(S(=O)(=O)Nc3ncccn3)cc2)c1 (stereo unspecified) 62.4%
CC(NC(=O)CSc1nc2c(cc1C#N)CN(C)CC2)c1ccccc1 (stereo unspecified) 95.3%
O=C(Nc1cccc(F)c1)N1C2CCC1CC(O)(c1cccnc1)C2 (stereo unspecified) 61.5%
O=C(CSc1nc(Nc2ccccc2)nc(N2CCOCC2)n1)Nc1cc(Cl)ccc1O 61%
CC(C)CCOc1ccc(C(=O)C[N+]2(C)CCOCC2)cc1 90.6%
COc1ccc(-n2c(C)cc(C(=O)CSc3nnc(-c4cccs4)o3)c2C)cc1 85.5%
COc1ccc(C(=O)CSc2nnc(COc3ccccc3)n2Cc2ccco2)cc1 91.7%
Cn1c(SCC(=O)c2cccs2)nnc1-c1ccco1 64.6%
NC(=S)c1ccc(C(N)=S)o1 95.9%
C[N+]1(CCNC(=O)/C=N/O)CCCCC1 91.1%

inhibition, inactive:
Cc1cc(OCc2cc(C(=O)NCc3cc(C(C)C)no3)no2)cc(C)c1Cl 22.6%
CC(C)C(=O)NCc1cc(-c2ccc(Cl)cc2)no1 32.2%
COc1cc(CC(=O)NCc2cccs2)cc(OC)c1OC 1%
Cc1cc(NC(=O)CCC(=O)N(Cc2ccccc2)C(C(=O)NC2CCCC2)c2ccc(C)o2)no1 (stereo unspecified) 46.2%
COc1cc(C(=S)N2CCOCC2)ccc1O 3.5%
COc1cc(/C=N/O)ccc1OCc1ccc([N+](=O)[O-])cc1 5.6%
OC(CNCCc1ccc(Cl)cc1Cl)COc1ccccc1 (stereo unspecified) 46.3%
O=C(CSc1nc2ccc(Nc3nc(N4CCOCC4)nc(N4CCOCC4)n3)cc2s1)NCc1ccco1 16.2%
C/C(=N\N(C)C)c1ccc(OCCOc2ccc([N+](=O)[O-])cc2)cc1 23.7%
COc1ccccc1NC(=O)CSc1nnc(C)n1CC1CCCO1 (stereo unspecified) 2.5%
CCn1c(SCC(=O)c2ccc(Cl)s2)nnc1-c1cccs1 31.9%
COc1ccc(OCCC(=O)c2ccc(OC)cc2)cc1 20%
COc1ccc(C(=O)NC2CC2)cc1OC1CCN(Cc2ccc(SC)cc2)CC1 27.3%
C/C(=N/NC(=O)c1ccc(NC(=O)c2ccc(F)cc2)cc1)c1ccccc1 -99%
CCNC(=O)Nc1ccc(S(=O)(=O)Nc2cnc(C)nc2C)cc1 22%
CCOC(=O)C1=C(CN2CCc3ccccc32)NC(=O)NC1c1ccc(Cl)cc1 (stereo unspecified) 18.7%
S=c1[nH]nc(-c2cccs2)n1/N=C/c1cn(-c2ccccc2)nc1-c1ccc(Cl)cc1 -132%
Cn1c(-c2sccc2OCc2cccc(C(F)(F)F)c2)n[nH]c1=S 36.7%
COc1ccc(NC(=O)CSc2nnc(-c3cccs3)n2Cc2ccco2)cc1OC 19.4%
CCOC(=O)N1CCN(CCC(=O)Nc2ccccc2)CC1 44.4%
COc1ccc(NS(=O)(=O)c2ccc(NC(=S)NC(=O)CC(C)C)cc2)cc1 -49.5%
Cc1c(Cl)cccc1NC(=O)CCC(=O)N/N=C/c1ccco1 32.7%
Cc1cc(C(=O)CSc2nc(N)cc(=O)[nH]2)c(C)n1Cc1ccco1 14.9%
Cc1c(Cl)cnc(NC(=O)COC(=O)c2ccc(S(=O)(=O)NCc3ccco3)cc2)c1Cl -11.7%
O=C(O)c1ccccc1CSc1nc2ccccc2s1 -3.9%
COc1ccc(OC)c(NC(=O)C2CCCN2S(=O)(=O)c2cccc3nsnc23)c1 (stereo unspecified) 20.7%
CCCCn1c(SCC(=O)N2CCC(C(=O)OCC)CC2)nc2cc(S(N)(=O)=O)ccc21 1.5%
CCCNC(=O)NC(=O)COC(=O)CC(NC(N)=O)c1ccc(Cl)cc1 (stereo unspecified) -17.2%
O=C(CSc1nnc(-c2cccnc2)n1CCc1ccccc1)NCc1ccccc1 1.5%
Cc1ccccc1-c1n[nH]c(=S)n1/N=C/c1ccc(-c2ccccc2Br)o1 -60.1%
COc1cccc(CNS(=O)(=O)c2cc3c(cc2C)n(C)c(=O)c(=O)n3C)c1 -3.5%
Cc1[nH]c(C)c(S(=O)(=O)N2CCN(c3cccc(C(F)(F)F)c3)CC2)c1C(=O)N1CCCCC1 42.6%
O=S(=O)(Cc1cc(Cl)nc(-c2cccnc2)n1)c1ccccc1 17.6%
CN(c1ccccc1)S(=O)(=O)c1ccc2[nH]c(=O)[nH]c2c1 2.8%
Cc1nnc(SCC(=O)NNC(=O)c2ccc(Cl)cc2)n1CC1CCCO1 (stereo unspecified) 14.8%
CCCc1c(C(=O)Nc2ccc(F)cc2)cnn1-c1ccccc1 41.2%
CC(C)CC(CCc1ccccc1)OS(N)(=O)=O (stereo unspecified) 4%
Cc1cc(=O)n2nc(N3CCCC(C(=O)NCc4ccc(Cl)cc4)C3)sc2n1 (stereo unspecified) 27.6%
c1ccc(CN2CCC(N=C3NN=C(c4ccc5c(c4)OCCO5)CS3)CC2)cc1 12.7%
CCOC(=O)c1sc(NC(=O)c2ccncc2)nc1C -5.8%
CCOc1ccc(-c2n[nH]c(=S)n2/N=C/c2cc3c(cc2[N+](=O)[O-])OCO3)cc1 57.5%
Cc1ccc(NC(=O)N2CCC(O)(c3cccnc3)CC2)cc1 1%
CCOC(=O)c1c(C)n(C)c2ccc(OC)c(NS(=O)(=O)CC)c12 -2.4%
CCc1ccc(N(C(=O)c2csnn2)C(C(=O)NC2CCCCC2)c2ccncc2)cc1 (stereo unspecified) 41.6%
C=CCn1c(-c2ccccc2OCC)n[nH]c1=S -30.9%
O=C(CCc1nnc2ccc(NCc3ccco3)nn12)Nc1cc(F)ccc1F 19.9%
